Inconclusive results are not listed. Entries that show only a call come without a potency. Unmarked numbers belong to inactive results. The source made the active and inactive calls. The call rests on the fitted dose curve; in most records, active means well fitted inhibition curve with a large enough effect; inconclusive means small, poorly fitted or top-dose-only effect; inactive means no such curve, though single readings can be large or run the other way.
Target: Retinaldehyde dehydrogenase 3 (Homo sapiens) (UniProt P47895)
Assay: qHTS for Inhibitors of the Aldehyde Dehydrogenase Family (ALDH1A3) Primary screen (AID 2061315)
Conditions: ALDH inhibition qHTS; series mostly up to 56 µM

| SMILES | Potency | activity change, negative = inhibition |
| --- | --- | --- |
| Cc1ccccc1C(=O)N1CC/C(=N\OS(=O)(=O)O)c2ccc(Cl)cc21 | inactive | – |
| O=C(/C=C/c1ccc(O)cc1)N[C@@H](Cc1ccc(O)cc1)C(=O)O | inactive | – |
| CC(=O)/C=C/C1(O)C(C)(C)CC(O)CC1(C)O (configuration not stated) | inactive | – |
| CC1CCC2C(C(=O)O)=CC3CC(C)(C)CC132 (configuration not stated) | inactive | – |
| NC(=O)C(O[C@@H]1O[C@H](CO[C@@H]2O[C@H](CO)[C@@H](O)[C@H](O)[C@H]2O)[C@@H](O)[C@H](O)[C@H]1O)c1ccccc1 (some centres not stated) | inactive | – |
| O=C(Cc1ccccc1)OC[C@H]1O[C@H](O[C@H]2O[C@H](CO)[C@@H](O)[C@H](O)[C@H]2O)[C@H](O)[C@@H](O)[C@@H]1O | inactive | – |
| C=C1C(=O)OC2/C=C(\CO)CC/C=C(\C=O)CC(OC(=O)CC(C)C)C12 (configuration not stated) | inactive | – |
| O=C(/C=C/c1ccc(O)cc1)OCC1=CC2OC(=O)C3=CO[C@@H](O[C@@H]4O[C@H](CO)[C@@H](O)[C@H](O)[C@H]4O)[C@H]1[C@@H]32 (some centres not stated) | inactive | – |
| C=C[C@](C)(O)CC[C@H]1C(C)=CC(=O)[C@H]2C(C)(C)CCC[C@]12C | inactive | – |
| CC(=O)OC1C(c2ccccc2)CCC(c2ccccc2)C1OC(C)=O (configuration not stated) | inactive | – |
| C[C@@H]1O[C@@H](O[C@H]2[C@H](O[C@H]3[C@H](O[C@H]4CC[C@@]5(C)C(CC[C@]6(C)C5CC=C5[C@@H]7CC(C)(C)C[C@@H](O)[C@]7(C)CC[C@]56C)[C@@]4(C)CO)O[C@H](C(=O)O)[C@@H](O)[C@@H]3O)O[C@H](C(=O)O)[C@H](O)[C@@H]2O)[C@H](O)[C@H](O)[C@H]1O (some centres not stated) | inactive | – |
| C[C@H]1CC[C@@]2(OC1)O[C@H]1CC3C4CC=C5C[C@H](O)C[C@@H](O[C@@H]6O[C@@H](C)[C@H](O)[C@@H](O)[C@H]6O[C@@H]6O[C@@H](C)[C@H](O)[C@@H](O)[C@H]6O)[C@]5(C)C4CC[C@]3(C)[C@H]1[C@@H]2C (some centres not stated) | inactive | – |
| C/C=C(\C)C(=O)OC1C=C(C)CC(OC(=O)c2ccc(O)cc2)C2C1(C)CCC2(O)C(C)C (configuration not stated) | inactive | – |
| CC1CCC2C(C)(C)CC(C)(CO)C2(O)C1C(=O)O (configuration not stated) | inactive | – |
| COc1cc(/C=C/C(=O)OC[C@H]2O[C@@](CO)(O[C@H]3O[C@H](CO)[C@@H](O)[C@H](O)[C@H]3O)[C@@H](OC(=O)/C=C/c3ccc(O)c(OC)c3)[C@@H]2O)ccc1O | inactive | – |
| O=c1cc(N2CCN(c3cccc(C(F)(F)F)c3)CC2)[nH]c(=O)n1C1CCCCC1 | inactive | – |
| C=C1C(=O)O[C@@H]2C[C@]3(C)[C@@H](CCC(C)=O)[C@@H]3C[C@H]12 | inactive | – |
| CC1CCC2(C(=O)OC3OC(CO)C(O)C(O)C3O)CCC3(C)C(=CCC4C5(C)CCC(O)C(C)(CO)C5CCC43C)C2C1(C)O (configuration not stated) | inactive | – |
| C=C1CCC2C(C)(C(=O)O)CCCC2(C)C1CC/C(C)=C\CO (configuration not stated) | inactive | – |
| CC(=O)O[C@H]1CC[C@@]2(CI)C(=CC[C@@H]3[C@@H]2CC[C@]2(C)[C@@H]([C@H](C)CCCC(C)C)CC[C@@H]32)C1 | – | 5.91% [at 11.2 µM] |
| CC1CCC2C(C)(C)C(O)CCC2(C)C12Cc1c(O)cc3c(c1O2)CN=C3N (configuration not stated) | inactive | – |
| C[C@@H]1O[C@@H](O[C@H]2[C@H](O[C@H]3[C@H](O[C@H]4CC[C@@]5(CO)C(CC[C@]6(C)C5CC=C5C7CC(C)(C)C[C@@H](O)[C@]7(C)CC[C@]56C)C4(C)C)O[C@H](C(=O)O)[C@@H](O)[C@@H]3O)OC[C@@H](O)[C@@H]2O)[C@H](O)[C@H](O)[C@H]1O (some centres not stated) | inactive | – |
| C/C=C(\C)C(=O)OC[C@H]1O[C@@H](O[C@H]2[C@@H](O[C@H]3O[C@H](COC(=O)/C(C)=C/C)[C@@H](O)[C@H](O)[C@H]3O[C@@H]3O[C@H](COC(=O)/C(C)=C/C)[C@@H](O)[C@H](OC(=O)/C(C)=C/C)[C@H]3O)O[C@H](COC(=O)/C(C)=C/C)[C@@H](O)[C@@H]2O)[C@H](O)[C@@H](O)[C@@H]1O | inactive | – |
| CN1[C@@H]2CC[C@H]1CC(NC(=O)n1c(=O)[nH]c3ccccc31)C2 (some centres not stated) | inactive | – |
| C=C[C@]1(C)C[C@H](O)[C@H]2C(=C)C(=O)O[C@@H]2[C@H]1C(=C)CO | inactive | – |
| CC(=O)O[C@H]1C[C@@](O)(C(C)C)[C@@H]2[C@@H](OC(=O)c3ccc(O)cc3)CC(C)=CC[C@@]12C | inactive | – |
| OCC1=C[C@@H](O)[C@@H]2C=CO[C@@H](O[C@@H]3O[C@H](CO)[C@@H](O)[C@H](O)[C@H]3O)[C@H]12 | inactive | – |
